9 compounds from PubChem BioAssay (NCATS) can be followed below.

Results filed as inconclusive are left out. Where a call stands in place of a potency, no number is given. Activity calls are given as the source filed them. Calls follow the shape of the dose curve; as a rule, active = well fitted inhibition curve with a large enough effect; inconclusive = small, poorly fitted or top-dose-only effect; inactive = no such curve, though single readings can be large or run the other way.

The target in this test is Retinaldehyde dehydrogenase 3 (Homo sapiens) (UniProt P47895). The test can be described thus: qHTS for Inhibitors of the Aldehyde Dehydrogenase Family (ALDH1A3) Primary screen (AID 2061315). Conditions: ALDH inhibition qHTS; series mostly up to 56 µM. For orientation: Quantitative high-throughput screening tests each substance at several concentrations.
As for `COC(=O)c1ccc(N2CCN(C)CC2)c(NC(=O)c2cccc(OC)c2)c1`, the Potency entry was “inactive”. The value for `CC(O)/C=C/C1OC(=O)CC1Nc1ccc(C(=O)O)cc1` (centres undefined) was “inactive”.

With `COc1cc(C(C)=O)ccc1O[C@@H]1O[C@H](CO[C@@H]2OC[C@@H](O)[C@H](O)[C@H]2O)[C@@H](O)[C@H](O)[C@H]1O`, the Potency result was “inactive”.

Take `COC(=O)CCSCc1ccc(-c2onc(C)c2NC(=O)OC(C)c2ccccc2Cl)cc1` (centres undefined): the Potency result was “inactive”. The result for `C[C@@H]1O[C@@H](O[C@H]2[C@H](O[C@H]3CC[C@@]4(C)C(CC[C@]5(C)C4C=C[C@]46OC[C@@]7(CCC(C)(C)C[C@H]74)[C@@H](O[C@@H]4O[C@@H](C)[C@H](O)[C@@H](O)[C@H]4O)C[C@]65C)[C@]3(C)CO)O[C@H](CO)[C@@H](O)[C@@H]2O[C@@H]2O[C@H](CO)[C@@H](O)[C@H](O)[C@H]2O)[C@H](O)[C@H](O)[C@H]1O` (some centres undefined) reads “inactive”. On to `CCNC(=O)Nc1ccc(-c2nc3c(c(N4CCOCC4C)n2)CCN(C2COC2)C3)cc1` (centres undefined), for which the Potency result was “inactive”. The value for `CC(=O)C1=CCC2C3CCC4CC(O[C@@H]5O[C@H](CO)[C@@H](O[C@@H]6O[C@@H](C)[C@H](O)[C@@H](O)[C@H]6O)[C@H](O)[C@H]5O[C@@H]5O[C@H](CO)[C@@H](O)[C@H](O)[C@H]5O)CCC4(C)C3CCC12C` (some centres undefined) was “inactive”; that for `COc1cc(/C=C/C(=O)O)ccc1O[C@@H]1O[C@H](CO)[C@@H](O)[C@H](O)[C@H]1O[C@@H]1OC[C@](O)(CO)[C@H]1O` was “inactive”. Consider `CC1OC(OC2CCC3(C)C(CCC4(C)C3CC=C3C5CC(C)(C)CCC5(C(=O)OC5OC(CO)C(O)C(O)C5O)CCC34C(=O)O)C2(C)C)C(O)C(O)C1O` (centres undefined), for which the Potency result is “inactive”.
